Measurements taken from PubChem BioAssay (Tox21).
Where “and” joins values, the source holds several entries; their conditions need not be identical. Equal values may be shown once. Results filed as inconclusive are left out. Calls of active or inactive are those of the source. Unless noted, calls follow the shape of the dose curve; as a rule, active = well fitted curve in the direction sought with a large enough effect in the repeat runs; inconclusive = weak or mixed curves; inactive = no such curve, though single readings can be large; an effect the other way counts as inactive or inconclusive.

How the values were obtained:
[1] = qHTS assay to identify aromatase inhibitors - cell viability counter screen (AID 743084);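 also: cells stimulated with testosterone during compound exposure; nearly all actives have a fitted effect of over 55% in size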; also: potency is read from the fitted curve at half-maximal effect
[2] = target: Aryl hydrocarbon receptor (Homo sapiens) (UniProt P35869); experiment: qHTS assay to identify small molecule that activate the aryl hydrocarbon receptor (AhR) signaling pathway (AID 743085); also: nearly all actives have a fitted effect of over 15% in size; also: potency is read from the fitted curve at half-maximal effect;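 as to activation: HG2L7.5c1 human HepG2 liver cells with stably integrated DRE-driven firefly reporter; series mostly up to about 70 µM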
Aryl hydrocarbon receptor (Homo sapiens), sequence (P35869 whole entry, looked up): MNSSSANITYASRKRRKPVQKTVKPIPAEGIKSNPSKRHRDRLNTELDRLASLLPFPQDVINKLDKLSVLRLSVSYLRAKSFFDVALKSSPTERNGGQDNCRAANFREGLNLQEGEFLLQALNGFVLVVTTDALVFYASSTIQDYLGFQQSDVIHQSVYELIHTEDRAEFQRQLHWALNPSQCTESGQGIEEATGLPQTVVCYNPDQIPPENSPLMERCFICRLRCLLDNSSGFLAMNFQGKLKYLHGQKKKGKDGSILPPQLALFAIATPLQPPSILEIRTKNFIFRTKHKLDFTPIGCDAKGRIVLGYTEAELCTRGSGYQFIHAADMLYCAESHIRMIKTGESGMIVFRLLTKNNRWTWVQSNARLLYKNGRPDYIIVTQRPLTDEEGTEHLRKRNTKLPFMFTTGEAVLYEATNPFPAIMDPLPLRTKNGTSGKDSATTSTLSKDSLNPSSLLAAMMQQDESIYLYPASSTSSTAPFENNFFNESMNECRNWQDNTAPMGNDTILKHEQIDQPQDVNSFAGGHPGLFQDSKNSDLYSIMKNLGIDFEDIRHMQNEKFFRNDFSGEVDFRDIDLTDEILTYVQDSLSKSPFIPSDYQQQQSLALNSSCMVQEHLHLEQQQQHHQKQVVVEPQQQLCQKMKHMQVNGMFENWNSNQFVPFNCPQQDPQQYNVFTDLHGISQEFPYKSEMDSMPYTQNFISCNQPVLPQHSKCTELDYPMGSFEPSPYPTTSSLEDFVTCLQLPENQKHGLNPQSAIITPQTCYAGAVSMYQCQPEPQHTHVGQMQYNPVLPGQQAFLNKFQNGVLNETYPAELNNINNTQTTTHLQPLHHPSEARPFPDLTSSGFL
Outline: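 AhR agonist activity is inferred from enhanced light output of a DRE-controlled firefly luciferase reporter in HepG2 cells, measured with ONE-Glo following 24 h treatment at 37C.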

[3] = target: Peroxisome proliferator-activated receptor gamma (Homo sapiens) (UniProt P37231); experiment: qHTS assay to identify small molecule agonists of the peroxisome proliferator-activated receptor gamma (PPARg) signaling pathway (AID 743094; active = well fitted activation curve with a large enough effect in the signal ratio in the repeat runs, not every such curve was filed as active; the % refers to the signal ratio)
Peroxisome proliferator-activated receptor gamma (Homo sapiens), sequence (P37231 whole entry, looked up): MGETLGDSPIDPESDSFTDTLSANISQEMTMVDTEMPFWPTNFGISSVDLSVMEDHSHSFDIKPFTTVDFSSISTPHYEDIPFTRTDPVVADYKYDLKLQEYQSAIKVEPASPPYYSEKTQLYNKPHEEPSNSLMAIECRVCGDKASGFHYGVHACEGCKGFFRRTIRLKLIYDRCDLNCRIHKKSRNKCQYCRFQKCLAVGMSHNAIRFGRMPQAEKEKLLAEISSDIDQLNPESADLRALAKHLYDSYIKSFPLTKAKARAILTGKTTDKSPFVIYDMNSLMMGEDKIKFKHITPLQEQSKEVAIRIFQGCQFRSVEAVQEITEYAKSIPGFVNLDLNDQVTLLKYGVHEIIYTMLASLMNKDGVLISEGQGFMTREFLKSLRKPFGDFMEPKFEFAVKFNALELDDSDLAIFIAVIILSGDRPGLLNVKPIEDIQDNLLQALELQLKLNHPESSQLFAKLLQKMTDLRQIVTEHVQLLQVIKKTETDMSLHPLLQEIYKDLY
Outline: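 Cells from the PPARg UAS-bla HEK293H line are plated and incubated 5 h at 37C. Compounds in DMSO are pinned in and left 17 h at 37C. LiveBLAzer B/G substrate is then added for 1 h at room temperature before fluorescence is measured.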

[4] = qHTS assay to identify small molecule antagonists of the peroxisome proliferator-activated receptor gamma (PPARg) signaling pathway - cell viability counter screen (AID 743194); also: nearly all actives have a fitted effect of over 55% in size; also: potency is read from the fitted curve at half-maximal effect
Outline: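 Cytotoxicity counter screen in PPARg-bla HEK293H cells, same wells as reporter assay. Compounds plus 50 nM rosiglitazone (final) for 17 h at 37 C, then viability read by CellTiter-Glo luminescence.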

[5] = qHTS assay for small molecule agonists of the antioxidant response element (ARE) signaling pathway - cell viability counter screen (AID 743203; calls by dose curve; also: nearly all actives have a fitted effect of over 55% in size; also: potency is read from the fitted curve at half-maximal effect)
Outline: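 Cytotoxicity was tested in parallel with the ARE reporter screen. ARE-bla HepG2 cells were exposed to compounds for 16 hrs, and viability was taken from CellTiter-Glo luminescence.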

[6] = qHTS assay for small molecule activators of the heat shock response signaling pathway - cell viability counter screen (AID 743209); also: nearly all actives have a fitted effect of over 50% in size; also: potency is read from the fitted curve at half-maximal effect
Outline: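 Cytotoxicity counter screen run in parallel with the HSE beta-lactamase reporter, using the same wells. HeLa HSE-bla cells received compound for 5 h at 37 C; ATP-based CellTiter-Glo luminescence was measured after 30 min at room temperature.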

[7] = target: Peroxisome proliferator-activated receptor delta (Homo sapiens) (UniProt Q03181); experiment: qHTS assay to identify small molecule agonists of the peroxisome proliferator-activated receptor delta (PPARd) signaling pathway (AID 743212; calls by dose curve)
Peroxisome proliferator-activated receptor delta (Homo sapiens), sequence (Q03181 whole entry, looked up): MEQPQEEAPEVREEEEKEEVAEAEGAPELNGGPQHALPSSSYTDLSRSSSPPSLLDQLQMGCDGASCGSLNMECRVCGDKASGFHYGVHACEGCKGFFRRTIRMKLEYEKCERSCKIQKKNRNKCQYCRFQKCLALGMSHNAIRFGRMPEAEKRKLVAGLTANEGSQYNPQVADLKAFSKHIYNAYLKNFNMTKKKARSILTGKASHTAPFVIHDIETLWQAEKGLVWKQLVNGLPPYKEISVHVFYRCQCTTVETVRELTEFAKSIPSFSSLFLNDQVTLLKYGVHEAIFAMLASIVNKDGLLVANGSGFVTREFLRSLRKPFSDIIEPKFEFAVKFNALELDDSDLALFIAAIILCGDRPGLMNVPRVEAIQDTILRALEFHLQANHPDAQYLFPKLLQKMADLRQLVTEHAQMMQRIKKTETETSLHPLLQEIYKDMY
Outline: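 Read-out: beta-lactamase FRET fluorescence after 2 h room-temperature incubation with LiveBLAzer B/G substrate. Cells were HEK293H carrying a UAS-bla reporter for PPARd, treated at 37 C with DMSO-dissolved compounds.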

[8] = qHTS assay to identify small molecule antagonists of the peroxisome proliferator-activated receptor delta (PPARd) signaling pathway - cell viability counter screen (AID 743213); also: nearly all actives have a fitted effect of over 50% in size; also: potency is read from the fitted curve at half-maximal effect
Outline: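 HEK293H PPARd UAS-bla cells, 5 h pre-incubation, compound + L165041 300 nM final, 17 h 37 C; B/G FRET substrate 2 h RT; then CellTiter-Glo 30 min RT, luminescence.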

[9] = qHTS assay to identify small molecule agonists of the farnesoid-X-receptor (FXR) signaling pathway - cell viability counter screen (AID 743218); also: nearly all actives have a fitted effect of over 45% in size; also: potency is read from the fitted curve at half-maximal effect
Outline: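 Cells were seeded, left 5 h at 37 C and 5% CO2, then dosed with compound in DMSO for 16 h. After the beta-lactamase FRET read, CellTiter-Glo was added and luminescence measured 30 min later.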

[10] = target: Bile acid receptor (Homo sapiens) (UniProt Q96RI1); experiment: qHTS assay to identify small molecule agonists of the farnesoid-X-receptor (FXR) signaling pathway (AID 743220; active = well fitted activation curve with a large enough effect in the signal ratio in the repeat runs, not every such curve was filed as active; the % refers to the signal ratio)
Bile acid receptor (Homo sapiens), sequence (Q96RI1 whole entry, looked up): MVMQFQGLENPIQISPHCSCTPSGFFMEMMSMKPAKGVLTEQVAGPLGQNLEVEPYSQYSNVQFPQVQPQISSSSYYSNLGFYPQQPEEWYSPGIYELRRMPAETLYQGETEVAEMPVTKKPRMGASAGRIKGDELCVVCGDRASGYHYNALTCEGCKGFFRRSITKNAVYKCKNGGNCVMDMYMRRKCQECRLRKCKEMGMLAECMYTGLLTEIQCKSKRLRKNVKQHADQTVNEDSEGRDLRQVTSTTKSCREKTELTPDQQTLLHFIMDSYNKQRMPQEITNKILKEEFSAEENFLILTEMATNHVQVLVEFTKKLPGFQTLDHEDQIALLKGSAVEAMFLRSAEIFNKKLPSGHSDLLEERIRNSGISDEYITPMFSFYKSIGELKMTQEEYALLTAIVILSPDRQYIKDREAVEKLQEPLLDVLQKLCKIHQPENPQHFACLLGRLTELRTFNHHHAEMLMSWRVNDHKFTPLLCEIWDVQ
Outline: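 FXR-UAS-bla HEK 293T cells carrying a UAS-driven beta-lactamase reporter were plated for 5 h at 37C/5% CO2, then exposed to DMSO-dissolved Tox21 10K compounds for 16 h at 37C. A LiveBLAzer B/G FRET substrate was loaded for 2 h at room temperature before fluorescence reading.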

[11] = qHTS assay to identify small molecule antagonists of the farnesoid-X-receptor (FXR) signaling pathway - cell viability counter screen (AID 743221; active = well fitted cell-killing curve with a large enough effect in the repeat runs, not every such curve was filed as active; also: nearly all actives have a fitted effect of over 50% in size)
Outline: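 After a 5 h settling period, FXR-bla HEK 293T cells receive compound and chenodeoxycholic acid (50 uM final) and incubate 16 h at 37 C; CellTiter-Glo luminescence, read after 30 min at room temperature, reports cell viability.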

[12] = target: Vitamin D3 receptor (Homo sapiens) (UniProt P11473); experiment: qHTS assay to identify small molecule agonists of the vitamin D receptor (VDR) signaling pathway (AID 743222; calls by dose curve)
Vitamin D3 receptor (Homo sapiens), sequence (P11473 whole entry, looked up): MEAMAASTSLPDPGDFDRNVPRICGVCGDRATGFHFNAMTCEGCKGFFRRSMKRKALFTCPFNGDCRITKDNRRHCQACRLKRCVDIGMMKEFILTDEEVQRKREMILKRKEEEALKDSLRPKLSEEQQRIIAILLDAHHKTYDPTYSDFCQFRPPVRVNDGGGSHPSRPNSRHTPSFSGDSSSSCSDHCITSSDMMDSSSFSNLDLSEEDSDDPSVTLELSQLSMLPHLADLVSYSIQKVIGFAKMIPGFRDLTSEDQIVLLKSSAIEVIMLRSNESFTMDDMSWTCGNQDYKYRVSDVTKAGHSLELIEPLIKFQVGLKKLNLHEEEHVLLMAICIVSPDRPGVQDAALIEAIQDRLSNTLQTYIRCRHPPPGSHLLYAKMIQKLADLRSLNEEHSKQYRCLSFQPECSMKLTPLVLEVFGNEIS
Outline: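 Cells carrying a VDR-driven beta-lactamase reporter are seeded at 2,000 per well and rested 4 h. Compounds in DMSO are added for 16 h at 37C, and FRET substrate fluorescence is measured after 2 h at room temperature.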

[13] = target: Vitamin D3 receptor (Homo sapiens) (UniProt P11473); experiment: qHTS assay to identify small molecule antagonists of the vitamin D receptor (VDR) signaling pathway (AID 743223; active = well fitted inhibition curve with a large enough effect in the signal ratio in the repeat runs, not every such curve was filed as active; the % refers to the signal ratio)
Outline: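 Reporter line VDR-bla; stimulus 1alpha,25-(OH)2 vitamin D3, 3 nM final; compound co-addition, 16 h 37C/5% CO2; LiveBLAzer B/G substrate 2 h RT; fluorescence intensity.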

[14] = qHTS assay for small molecule agonists of the antioxidant response element (ARE) signaling pathway (AID 743202; active = well fitted activation curve with a large enough effect in the signal ratio in the repeat runs, not every such curve was filed as active; the % refers to the signal ratio)
Outline: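 HepG2 ARE-bla reporter line, 2,000 cells/well; 5 h preincubation 37 C/5% CO2; compound (DMSO) 16 h 37 C; B/G FRET substrate 2 h RT; fluorescence intensity.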

[15] = qHTS assay to identify small molecule agonists of the peroxisome proliferator-activated receptor delta (PPARd) signaling pathway - cell viability counter screen (AID 743211); also: nearly all actives have a fitted effect of over 55% in size; also: potency is read from the fitted curve at half-maximal effect
Outline: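 qHTS cell viability: PPARd-bla HEK293H; 17 h cpd, 37C; CellTiter-Glo, luminescence at 30 min RT.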

[16] = target: Peroxisome proliferator-activated receptor gamma (Homo sapiens) (UniProt P37231); experiment: qHTS assay to identify small molecule antagonists of the peroxisome proliferator-activated receptor gamma (PPARg) signaling pathway (AID 743191; calls by dose curve; also: series mostly up to about 63 µM; nearly all actives have a fitted effect of over 30% in size)
Outline: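 GeneBLAzer PPARg UAS-bla HEK293H cells, 5 h post-plating, exposed to compounds 17 h at 37C. LiveBLAzer B/G FRET substrate added for 1 h at room temperature; beta-lactamase reporter read by fluorescence intensity.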

[17] = qHTS assay for small molecule activators of the heat shock response signaling pathway (AID 743210; active = well fitted activation curve with a large enough effect in the signal ratio in the repeat runs, with a control signal flat, not every such curve was filed as active; the % refers to the signal ratio;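 also: HeLa cells with beta-lactamase reporter driven by heat shock elements; series mostly up to about 63 µM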)
Outline: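 Beta-lactamase reporter read-out: FRET substrate fluorescence after 2.5 h at RT, following 5 h compound treatment at 37 C of HeLa cells carrying HSE-driven bla reporter; quantitative HTS format.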

[18] = target: Bile acid receptor (Homo sapiens) (UniProt Q96RI1); experiment: qHTS assay to identify small molecule antagonists of the farnesoid-X-receptor (FXR) signaling pathway (AID 743217; active = well fitted inhibition curve with a large enough effect in the signal ratio in the repeat runs, not every such curve was filed as active; the % refers to the signal ratio; also: potency is read from the fitted curve at half-maximal effect)
Outline: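 Cells carrying a UAS-driven beta-lactamase reporter (GeneBLAzer FXR-UAS-bla HEK 293T) were plated and rested 5 h at 37 °C. Compounds in DMSO were added alongside chenodeoxycholic acid agonist at 50 uM final and left 16 h at 37 °C before FRET substrate readout.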

[19] = qHTS assay to identify small molecule that activate the aryl hydrocarbon receptor (AhR) signaling pathway - cell viability counter screen (AID 743086);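 also: HepG2 liver cells carrying the AhR DRE luciferase reporter; series mostly up to about 70 µM; nearly all actives have a fitted effect of over 45% in size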
Outline: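 HepG2-AhR-luc (HG2L7.5c1) cells, 4000/well, treated 24 h at 37 C with compound; viability measured as CellTiter-Fluor fluorescence after 30 min in the same wells as the luciferase read.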

[20] = target: Peroxisome proliferator-activated receptor delta (Homo sapiens) (UniProt Q03181); experiment: qHTS assay to identify small molecule antagonists of the peroxisome proliferator-activated receptor delta (PPARd) signaling pathway (AID 743215; active = well fitted inhibition curve with a large enough effect in the signal ratio in the repeat runs, not every such curve was filed as active; the % refers to the signal ratio;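 also: cells stimulated with agonist L165041 at 300 nM final during compound exposure; series mostly up to about 62 µM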)
Outline: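 Cells: HEK293H with a UAS-driven beta-lactamase reporter responsive to PPARd. Compounds were co-added with L165041 (300 nM, final) and incubated 17 h at 37 C before a 2 h room-temperature FRET substrate step and fluorescence reading.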

Measured: Potency

CCCCCCCN
not listed: [14] | [15] | [16] | [17] | [18] | [19] | [20]
inactive: all other assays above

CC(=O)[O][Al]
inactive: [1] | [2] | [4] | [14] | [5] | [6] | [15] | [8] | [9] | [11]

C#Cc1cccc(Nc2ncnc3cc(OCCOC)c(OCCOC)cc23)c1
active: [2] 2.66 µM
not listed: [3] | [12] | [13] | [14] | [19] | [20]
inactive: all other assays above

CCN(CC)CCOC(=O)C(c1ccccc1)C1CCCCC1 (configuration not stated)
inactive: [1] | [19] | [3] | [16] | [14] | [5] | [6] | [20] | [11] | [12] | [13]

CC(C)=CCC/C(C)=C/CC/C(C)=C/CO
active: [15] 38.9 µM
not listed: [6] | [7] | [10] | [14] | [16] | [17] | [18] | [19]
inactive: all other assays above

COC(=O)c1ccc(I)cc1S(=O)(=O)NC(=O)Nc1nc(C)nc(OC)n1
not listed: [7] | [10] | [16] | [18] | [19] | [20]
inactive: all other assays above

C[N+]1(C)CCC(OC(=O)C(O)(c2ccccc2)C2CCCC2)C1 (configuration not stated)
not listed: [2] | [10] | [14] | [16] | [18] | [20]
inactive: all other assays above

C=CC(=O)OCCOCCOC(=O)C=C
inactive: [2] | [5]
active: [1] 13.7 µM | [15] 49.2 µM

CCCCCCCCCc1ccc(OCCOCCO)cc1
inactive: [2] | [3] | [5] | [7] | [10] | [11] | [12] | [13]
active: [1] 21.1 µM and 22.8 µM | [6] 23 µM | [8] 20.5 µM

Cn1c(=O)cc(Oc2ccc(F)cc2F)c2cnc(NCC(C)(C)O)nc21
inactive: [1] | [2] | [3] | [4] | [5] | [15] | [7] | [8] | [10]
active: [18] 43.6 µM

COc1ccnc(CS(=O)c2nc3ccc(OC(F)F)cc3[nH]2)c1OC (configuration not stated)
inactive: [1] | [19] | [3] | [16] | [5] | [6] | [17] | [7] | [8] | [20] | [9]

CC1(c2ccccc2)OC(C(=O)O)=CC1=O (configuration not stated)
not listed: [2] | [9] | [11] | [14] | [17] | [20]
inactive: all other assays above

O=C1OC(=O)C2C3C=CC(C3)C12 (configuration not stated)
not listed: [10] | [11] | [14] | [16] | [18] | [19]
inactive: all other assays above

c1cc(CCCc2ccncc2)ccn1
not listed: [2] | [10] | [16] | [18]
inactive: all other assays above

COc1cc(Cl)ccc1Oc1ccc(Cl)cc1Cl
active: [15] 47.6 µM
not listed: [14] | [16] | [19]
inactive: all other assays above

CCC(CC)Nc1ccc(C)c(C)c1
inactive: [1] | [19] | [3] | [16] | [5] | [6] | [15] | [8] | [9] | [11]

CN(C)C(=O)NC1(c2ccccc2)CCN(CC[C@@]2(c3ccc(F)c(F)c3)CN(C(=O)c3ccccc3)CCO2)CC1
not listed: [3] | [9] | [12] | [13] | [15] | [19]
inactive: all other assays above

O=S(c1cc(Cl)cc(Cl)c1O)c1cc(Cl)cc(Cl)c1O
inactive: [2] | [19]
active: [4] 26.6 µM | [5] 11.9 µM | [15] 23.7 µM

C#C[C@]1(O)CC[C@H]2[C@@H]3CCc4cc(OC5CCCC5)ccc4[C@H]3CC[C@@]21C
inactive: [1] | [19] | [3] | [4] | [6] | [17] | [12] | [13]
active: [9] 26.6 µM

CN1CCC(N(Cc2cccs2)c2ccccc2)CC1
inactive: [1] | [3] | [5] | [7]
